High-throughput results as filed in PubChem.
A selection: hits, their analogues and other compounds. The true share with any hit is near 1.2%.
RGS7-Gao: regulators of human RGS7-Galphao interaction; P09471; Multiplexed bead flow cytometry, RGS7-Galphao binding; actives lie on both sides; binding response (% of control), % at 10 µM; actives 0.35% (n = 220,000); in the data active = binding response below about 49% or above about 150%; inconclusive = no clear call, values can overlap the other calls; inactive = in between;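 also: fluorescent Galphao held in activated GDP-AlF4 state binding bead-coupled RGS7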
RGS4-Gao reg: modulates binding of RGS4 to human Galphao | Multiplexed bead flow cytometry; actives lie on both sides | AID 1415 | actives 0.33% (n = 220,000) | binding response (% of control), % at 10 µM; in the data active = binding response below about 49% or above about 150%; inactive = in between;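 also: fluorescent Galphao activated with aluminum fluoride binding bead-coupled RGS4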
RGS8-Gao: modulates binding of RGS8 to human Galphao. P09471. multiplexed bead flow cytometry; actives lie on both sides. response (percent of control binding), % at 10 µM. actives 0.34% (n = 220,000). AID 1423; in the data active = response below about 60% or above about 140%; inactive = in between;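 also: Galphao activated as the GDP aluminium fluoride complex binding bead-coupled RGS8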
Avidin fluor: avidin bead compound fluorescence profile | actives 0.38% (n = 220,000) | AID 1775 | fluorescence (KMESF) at 10 µM | Avidin beads, compound fluorescence 488/530 nm, flow cytometry; stronger effect = higher value; in the data active = fluorescence above about 47
GSH fluor: compound fluoresces at 488/530 nm on GSH beads. AID 1776. GSH beads flow cytometry, compound fluorescence 488/530 nm; stronger effect = higher value. fluorescence (KMESF) at 10 µM. actives 0.25% (n = 190,000); in the data active = fluorescence above about 89;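 also: glutathione beads carrying GST-tagged Bcl family fusion proteins plus one bare bead set; values are compound well signal with DMSO vehicle wells as background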
RGS16-Gao HTS: regulators of human RGS16-Galphao interaction; binding response (% of control), % at 10 µM; bead-based flow cytometry RGS16-Galphao binding, fluorescence; actives lie on both sides; AID 1441; actives 0.38% (n = 220,000); O15492+P09471; call rule not given here;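 also: Galphao activated by GDP with aluminum fluoride before binding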
Target sequence (O15492 whole entry, looked up): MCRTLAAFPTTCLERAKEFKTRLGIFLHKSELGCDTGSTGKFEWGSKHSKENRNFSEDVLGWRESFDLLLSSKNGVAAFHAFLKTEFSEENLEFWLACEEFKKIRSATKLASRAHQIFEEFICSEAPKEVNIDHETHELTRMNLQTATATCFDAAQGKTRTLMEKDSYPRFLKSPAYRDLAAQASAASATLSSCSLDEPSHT
Target sequence (P09471 whole entry, looked up): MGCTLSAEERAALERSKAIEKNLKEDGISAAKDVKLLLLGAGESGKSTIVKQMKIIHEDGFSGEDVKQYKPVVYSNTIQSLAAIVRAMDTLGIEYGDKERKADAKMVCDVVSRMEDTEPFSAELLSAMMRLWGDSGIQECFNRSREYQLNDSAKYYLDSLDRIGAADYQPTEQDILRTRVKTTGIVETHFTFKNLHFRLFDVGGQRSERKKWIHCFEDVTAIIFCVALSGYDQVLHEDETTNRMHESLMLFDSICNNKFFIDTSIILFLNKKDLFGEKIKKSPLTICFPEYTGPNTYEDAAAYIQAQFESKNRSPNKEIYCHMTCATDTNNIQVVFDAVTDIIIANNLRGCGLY
Starred values were filed as active, the others as inactive; ? = inconclusive; / = no result given; [ ] = remark or other dose.

SMILES	RGS7-Gao	RGS4-Gao reg	RGS8-Gao	Avidin fluor	GSH fluor	RGS16-Gao HTS
O=C(NC1(C(F)(F)F)NC(=O)N(Cc2ccccc2)C1=O)c1cccnc1 (stereo not drawn)	103	106	101	6	31	103
S=c1[nH]nc(-c2ccccc2Cl)n1CC1CCCO1 (stereo not drawn)	110	103	101	52*	30	104
CCCCNC(=O)COC(=O)CCC(=O)c1ccc(F)cc1	103	103	101	8	266*	104
COc1cc2[nH]c(=S)nc(NC3CCCC3)c2cc1OC	101	101	102	25	7	104
O=c1c(-c2ccnn2-c2ccccc2F)cnc2n1CCS2	102	101	101	7	249*	97
CCOc1ccc(N2CC(C(=O)Nc3c(C)n(C)n(-c4ccccc4)c3=O)CC2=O)cc1 (stereo not drawn)	102	100	103	20	13	102
CC1(C)CC(=O)C=C(Nc2ccccc2F)C1	101	106	103	8	267*	107
CCSc1ncc(CO)c(N)n1	?	113	108	5	/	111
Cc1ccc(-n2c(N)c(C(=O)Nc3c(C)n(C)n(-c4ccccc4)c3=O)c3nc4ccccc4nc32)cc1C	96	96	99	20	11	106
CCC(C)(C)NC(=O)CN(C(=O)c1snc(C(N)=O)c1N)c1ccc2c(c1)OCCO2	101	97	99	29	24	97
Cc1cc(N2CCOCC2)nc(N2CCOCC2)n1	?	102	99	11	23	98
CCOC(=O)C1=C(Cc2ccc(C)cc2)C(=O)c2ccccc2C1=O	79	87	69	3	226*	58
Cc1cccc(OCC(=O)N(C)CCc2ccccn2)c1	105	101	101	47*	22	101
O=C(NCCc1ccncc1)Nc1cccc(Cl)c1	84	87	94	7	6	89
Cc1ccc(C)n1-n1c(C)nc2scc(-c3ccccc3)c2c1=O	139	109	100	86*	17	106
CCCCSc1nc2c(cnn2-c2ccccc2)c(=O)n1N	129	101	101	61*	17	102
CCC(CC)NC(=O)c1ccc2nc[nH]c2c1	96	103	102	9	262*	102
Cc1nnc(SCC(=O)N2CCN(c3ccccc3)CC2)n(N)c1=O	98	103	100	6	19	101
CCOc1ccc(CC(=O)NNC(=S)NC2CCCCC2)cc1OCC	100	98	99	4	128*	106
Cc1cc(N2CCCCC2)nc(N2CCOCC2)n1	125	110	106	111*	35	109
C=CCCCCCCCCC(=O)NNC1CC(=O)N(c2ccccc2)C1=O (stereo not drawn)	?	80	88	5	/	85
O=c1c(C(c2ccc(F)cc2)c2c(O)nc3n(c2=O)CCS3)c(O)nc2n1CCS2	?	100	102	7	/	102
Cc1cc(C)n2nc3nc(N4CCCC4)nc(-c4ccccc4)c3c2n1	115	104	102	58*	9	97
NC(=O)c1ccc(Oc2ccc(C(N)=O)cc2)cc1	?	101	100	2	/	98
CCOc1ccc(N/C(N)=N/c2nc(CSc3nnnn3-c3ccccc3)cc(=O)[nH]2)cc1	?	100	100	5	/	101
SMILES	RGS7-Gao	RGS4-Gao reg	RGS8-Gao	Avidin fluor	GSH fluor	RGS16-Gao HTS
Cc1ccnc(NS(=O)(=O)c2ccc(N3C(=O)Nc4ccccc4N3O)cc2)c1	101	105	102	9	12	104
CN1C(=CC=C2C=C(I)C(=O)C(I)=C2)C(C)(C)c2ccccc21	?	102	97	20	/	98
O=C(NNC1=NCCC1)c1ccc(Br)cc1	111	115	136	5	261*	213
CSCC[C@H](NC(=O)OC(C)(C)C)c1nnc(SCC=C(C)C)o1	101	100	100	8	267*	101
COc1cccc(-c2noc(CCCC(=O)N3CCOCC3)n2)c1	102	95	98	14	23	103
COc1ccc(/C=C/C(=O)c2ccccc2O)cc1	148	159*[activator]	103	69*	17	107
Cn1c(=O)c([N+](=O)[O-])c(N2CCN(Cc3ccc4c(c3)OCO4)CC2)c2ccccc21	?	95	93	7	/	95
CC(=O)Nc1ccc2c(c1)OCCOCCOc1cc(NC(C)=O)ccc1OCCO2	?	102	101	9	/	102
COc1cc(C(=O)NNc2nc3cc4c(cc3s2)OCO4)cc(OC)c1OC	127	161*[activator]	96	32	17	107
CCOC(=O)C1CCCN(C(=O)/C=C/c2ccc(Cl)cc2)C1 (stereo not drawn)	106	104	101	4	21	109
Cc1cc(C(=O)NC2CCCc3ccccc32)no1 (stereo not drawn)	102	95	97	47*	22	97
COc1ccc(-n2c(C)nc(N)c2C(=O)c2ccccc2)cc1	?	101	103	8	/	101
CCNc1nc(NCC)nc(OCCOC(C)=O)n1	97	93	88	5	132*	67
NS(=O)(=O)c1ccc(CCNC(=O)c2cncc(Br)c2)cc1	110	99	98	50*	21	95
CCN(CC)CCn1c(=N)n(CC(O)COc2ccccc2)c2ccccc21 (stereo not drawn)	?	113	91	51*	/	87
Cc1ccc(C(=O)COC(=O)c2cn3ccccc3n2)cc1	?	105	102	8	11	101
C=CCOc1cccc(/C=N/NC(=O)CN(c2cc(Cl)ccc2OC)S(=O)(=O)c2ccc(C)c([N+](=O)[O-])c2)c1	121	117	98	34	196*	122
COc1ccccc1-c1nn2c(=O)cc(C)nc2s1	102	104	102	7	254*	105
COc1ccc(Cl)cc1C(=O)NNC(=S)NC(=O)c1cc(-c2ccc(Cl)cc2)nc2ccccc12	21*	11*	37*	6	11	19*
COc1ccc(N2CCN(C(CNC(C)=O)c3ccco3)CC2)cc1 (stereo not drawn)	106	107	103	10	14	108
COC(=O)c1ccc(Oc2ccc3nncn3n2)cc1	95	97	95	17	12	88
COc1ccc(C2Oc3ccccc3N2C(C)=O)cc1 (stereo not drawn)	101	102	102	16	15	100
Cc1ccc(C(=O)NNC2=NCCC2)cc1	102	98	97	6	38	97
O=c1c2ccccc2c2ccccc2c(=O)n1Cc1ccco1	102	101	103	34	19	108
COCCN1Cc2cccc(C(=O)NCc3ccccn3)c2C1=O	111	106	109	13	14	120
